About 83,000 compounds went through this panel and 20% of them were active in at least one assay; those are over-represented in the sample as a whole.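 The test compound was applied at a single concentration to cells in 96-well plates for 48 hours, and percent growth was recorded.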 Calls of active or inactive are those of the source. How the source made its calls: active means growth percent below 10; inactive means the rest.
These compounds were tested on HL-60(TB) leukemia (assay: NCI-60 one-dose screen, 48 h (100 = growth as untreated, 0 = no growth, -100 = all killed)). Conditions: 10 µM unless noted.

With CC1(C)CC[C@]2(CO)CC[C@]3(C)C(=CC[C@@H]4[C@@]5(C)CCNCC(C)(C)[C@@H]5CC[C@]43C)[C@@H]2C1 as the compound, how does the growth read?
Its growth is 23.5% (inactive).

COc1ccc2c3c([nH]c2c1)C(=O)c1nc(C)ccc1C3=O was tested. Which growth did it give?
Its growth is 59% (inactive).

COc1ccc(N(C)c2ncnc3occ(C)c23)cc1 was tested. Which growth did it give?
The growth was -34.9% (active).

For COc1ccc(/C=C/C(=O)c2ccc(Nc3ncnc4ccccc34)cc2)cc1OC, which growth is on record?
Its growth is 75.6% (inactive).

For COC1(CC[C@@H](C)COC2OC(CO)C(O)C(O)C2O)O[C@H]2C[C@H]3[C@@H]4CC=C5C[C@@H](OC6OC(CO)C(OC7OC(C)C(O)C(O)C7O)C(O)C6OC6OC(C)C(O)C(O)C6O)CC[C@]5(C)[C@H]4CC[C@]3(C)[C@H]2[C@@H]1C (stereo partly specified), which growth is on record?
Its growth is 27.1% (inactive).

How did the growth turn out when Cc1c(Cl)cc(Cl)c(N)c1Cl was run?
Its growth is 102% (inactive).

For O=c1[nH]c2ccccc2n2cc3cccnc3c12, which growth is on record?
Its growth is 87.5% (inactive).

With C=CCC(CCCC)(C(=O)OCC)C(=O)OCC as the compound, how does the growth read?
Its growth is 80.6% (inactive).

CO[C@@H](C)Cn1c(=O)n(C)c2cnc3ccc(-c4cncc(C(C)(C)O)c4)cc3c21 was tested. Which growth did it give?
Its growth is 8.97% (active).

For CC(=O)OC1Oc2ccccc2-c2oc3nc(=N)n(C)c-3cc21 (stereo unspecified), which growth is on record?
Its growth is 94.4% (inactive).

How did the growth turn out when COc1ccc(C(=O)c2nc3ccccc3n2CC(=O)c2ccc(F)cc2)cc1 was run?
The growth was 79.5% (inactive).

For COc1cc(C2C=C(c3ccc(Cl)cc3)N=C3SC(C)=CN32)cc(OC)c1OC (stereo unspecified), which growth is on record?
The growth was 93.6% (inactive).

Which growth does the source give for COc1ccc(-c2nnc(SCC(=O)Nc3ccc(C(=O)/C=C/c4ccc(OC)c(OC)c4)cc3)o2)cc1 here?
The growth was 74.7% (inactive).

CC(=O)O[C@]1(C(C)=O)CCC2C3C[C@H](C)C4=CC(=O)CC[C@]4(C)C3CC[C@@]21C (stereo partly specified) was tested. Which growth did it give?
The growth was 87.4% (inactive).

Which growth does the source give for CC(=O)Nc1ccc(-c2cc3c(NCc4ccc(F)cc4)ncnc3s2)cc1 here?
The growth was 89.1% (inactive).

How did the growth turn out when Cc1nnc(Nc2ccc(NC(=O)Nc3ccc(Cl)cc3)cc2)c2ccccc12 was run?
Its growth is -34.8% (active).

With Nc1ccccc1-c1ccn[nH]1 as the compound, how does the growth read?
Its growth is 95.6% (inactive).

With CCN(CC)CCCC(C)Nc1c2ccc(Cl)cc2nc2cc(OC)c(OC)cc12 (stereo unspecified) as the compound, how does the growth read?
Its growth is 6.67% (active).

For COc1ccc(S(=O)(=O)Nc2cc(Sc3cccc4cccnc34)c(O)c3ccccc23)cc1, which growth is on record?
Its growth is -18.8% (active).

With COc1cc(/C=C(/C)C[N+](=O)[O-])ccc1O as the compound, how does the growth read?
Its growth is 71.5% (inactive).

With O=C(O)c1cccc2c1-c1ccccc1C2=O as the compound, how does the growth read?
Its growth is 106% (inactive).

COc1cc(C(=O)N2CCN(c3ccccc3OC)CC2)c(N)cc1OCCCN1CCN(c2ccccc2OC)CC1 was tested. Which growth did it give?
The growth was 85.3% (inactive).

How did the growth turn out when C=C[C@@H]1C[C@@H]2Cc3ccccc3N1O2 was run?
Its growth is -12.8% (active).

Which growth does the source give for COC(=O)c1ccc2oc(NC(=O)c3ccc(Nc4ccc([N+](=O)[O-])cc4C)c([N+](=O)[O-])c3)nc2c1 here?
Its growth is 99.7% (inactive).

With Clc1cc(Cl)cc(-c2cnc3nonc3n2)c1 as the compound, how does the growth read?
The growth was 10.9% (inactive).

Which growth does the source give for COc1cc(C(=O)NC(=S)Nc2ccc3ccccc3c2)cc(OC)c1OC here?
The growth was 97.1% (inactive).

For COc1ccc(C/C(=C(\C)c2ccc(OCCN3CCCC3)cc2)c2ccc(OCCN3CCCC3)cc2)cc1, which growth is on record?
Its growth is -58.1% (active).

How did the growth turn out when C=CC(=O)Nc1cccc(Nc2nc(SC)nc(-c3cccc([N+](=O)[O-])c3)c2C#N)c1 was run?
The growth was 63.4% (inactive).

Which growth does the source give for COc1cc(OC)c(C(=O)/C=C/c2cccc(C#N)c2)c(OC)c1 here?
Its growth is -8.6% (active).

How did the growth turn out when O=C(Cn1c[n+](CC(=O)c2ccc(-c3ccccc3)cc2)c2ccccc21)Nc1cccc2cccnc12 was run?
The growth was -37.2% (active).

COC(=O)c1nc(-c2ccccc2)oc1S(=O)(=O)N1CCN(c2ccc(OC)cc2)CC1 was tested. Which growth did it give?
Its growth is 21.8% (inactive).

Which growth does the source give for COc1ccc2c(c1)/C(=C\c1sc(=S)[nH]c1O)C(C(=O)O)=N2 here?
The growth was 101% (inactive).

Which growth does the source give for CCc1ccc(C2=NN(c3ccc(S(C)(=O)=O)cc3)C(=O)CC2)cc1 here?
Its growth is 6.73% (active).

With CCCCCCCCCCCCCCCCCC1=NCCN1CS(=O)(=O)O as the compound, how does the growth read?
The growth was 24.2% (inactive).

For CC1(C)CC[C@]2(CO)CC[C@]3(C)[C@](O)([C@H](O)C[C@@H]4[C@@]5(C)CCCNC(C)(C)[C@@H]5CC[C@]43C)[C@@H]2C1, which growth is on record?
The growth was 71% (inactive).

How did the growth turn out when C=C(C)[C@@H]1CC[C@]2(C(=O)NCCCCCCN(CCCN)CCCN)CC[C@]3(C)[C@H](CC[C@@H]4[C@@]5(C)CC[C@H](OCCCN)C(C)(C)[C@@H]5CC[C@]43C)[C@@H]12 was run?
Its growth is 37% [100 µM] (inactive).

Source: PubChem BioAssay (NCI)
